Source: PubChem BioAssay (NCATS)
Results filed as inconclusive are left out. Calls of active or inactive are those of the source. Calls follow the shape of the dose curve; as a rule, active = well fitted cell-killing curve with a large enough effect; inconclusive = small, poorly fitted or top-dose-only effect; inactive = flat fitted curve, though single readings scatter.

Assay: qHTS of pediatric cancer cell lines to identify multiple opportunities for drug repurposing: Primary screen for Rh18 cells (AID 1347102); also: nearly all actives have a fitted effect of over 65% in size
Settings: Rh18 rhabdomyosarcoma viability, CellTiter-Glo luminescence, 48 h; series mostly up to 46 µM; activity change, negative = cytotoxic: at the top concentration
From the text: Drug repurposing or repositioning has been offered as a strategy for drug development in oncology programs. This approach has special potential for childhood cancers and other rare or orphan diseases, where the expected return on new drug development has been a disincentive to pharmaceuticals.
In this project we exploit the poly-pharmacology of drugs to discover new indications via phenotypic screening of a panel of 19 well-characterized cell lines derived from solid tumors seen in children and adolescents. The goal is to identify approved drugs with previously unrecognized anticancer properties that has the potential to reveal new mechanisms and biological processes involved in carcinogenesis or drug resistance. We employed a titration-based paradigm (quantitative high-throughput screening or qHTS), where all compounds were tested at multiple concentrations for their effect on cell viability. Concentration-response curves (CRCs) were derived directly from the primary screen, and both potency and efficacy values were used to identify compounds with robust bioactivity profiles. We screened the NIH Chemical Genomics Center (NCGC) Pharmaceutical Collection (NPC) and Mechanism Interrogation Plate (MIPE) small molecule collections of approved and investigational compounds against these cell lines; and measured metabolically active cells after 48 hours of compound treatment as a proxy for cell viability.
Assay Submitter: Nathalia J. Martinez, National Center for Advancing Translational Sciences, National Institutes of Health, Rockville, MD, USA; email: natalia.martinez@nih.gov
[1] Shen, M et al. Quantitative high-throughput phenotypic screening of pediatric cancer cell lines identifies multiple opportunities for drug repurposing. Oncotarget 2017 Dec 19;9(4):4758-4772. PMID 29435139.
The cells were obtained from University of North Carolina (UNC), Pediatric Preclinical Testing Program (PPT), and Coriell Institute (CI).
qHTS cell viability assay:
Cells were assayed in growth media at a density of 500-1,000 cells/well. Five microliters of cells were dispensed into 1,536-well, white, solid-bottom, TC-treated plates (Greiner Bio One) using a multidrop dispenser and incubated at 37 degrees C, 5% CO2, under a humidified atmosphere for 5 hours. Twenty-three nanoliters of compounds and controls (neutral control DMSO or positive control bortezomib at final concentration of 2.3 µM) were subsequently transferred by Kalypsys pintool. For primary screens, the MIPE collection was tested at 11-point dilutions (final concentrations range from 0.78 nM to 46 µM) and the NPC collection at 8-point dilutions (final concentrations range from 0.59 nM to 46 µM). Compounds tested in follow-up screens were assayed at 11-point dilutions. Cells were incubated for 48 hours, followed by addition of 3 µL of CellTiter-Glo (Promega). After a 15 min incubation at room temperature, samples were analyzed for luminescence intensity using a ViewLux High-throughput CCD imager equipped with clear filters.
% is scaled to controls: 0 for no effect and ±100 for the full control effect; potency is read from the fitted curve at half-maximal effect.

| Compound | Potency | activity change, negative = cytotoxic |
| --- | --- | --- |
| COc1cccc2c1C(=O)c1c(O)c3c(c(O)c1C2=O)C[C@@](O)(C(=O)CO)C[C@@H]3O[C@H]1C[C@H](N)[C@H](O[C@@H]2CCCCO2)[C@H](C)O1 | 15 µM (active) | – |
| CN(C)CCn1nnnc1SCC1=C(C(=O)O)N2C(=O)[C@@H](NC(=O)Cc3csc(N)n3)[C@H]2SC1 | – | 18.9% (inactive) |
| Cc1nc2ccccc2n1Cc1ccc(Cl)cc1 | – | -14.1% (inactive) |
| S=c1[nH]c2ccccc2s1 | – | 16.7% [at 92.7 µM] (inactive) |
| c1ccc2sc(SSc3nc4ccccc4s3)nc2c1 | – | 3.05% [at 16.1 µM] (inactive) |
| Nc1ccc([N+](=O)[O-])cc1O | – | -13.6% [at 92.7 µM] (inactive) |
| O=C(CCN1CCN(CCO)CC1)N1c2ccccc2Sc2ccc(C(F)(F)F)cc21 | – | -3.1% (inactive) |
| CNC(=O)c1c(I)c(NC(=O)CCCCC(=O)Nc2c(I)c(C(=O)O)c(I)c(C(=O)NC)c2I)c(I)c(C(=O)O)c1I | – | 3.04% (inactive) |
| Cc1ccc2c(n1)Oc1ccc(C(C)C(=O)OCC(=O)N(C)C)cc1C2 (stereo not given) | inactive | – |
| Nc1cc(-c2ccncc2)c[nH]c1=O | – | 22.7% (inactive) |
| CCC1C(=O)OCC1Cc1cncn1C (stereo not given) | – | 14.5% (inactive) |
| C[N+]1(C)[C@@H]2CC(OC(=O)[C@H](CO)c3ccccc3)C[C@H]1[C@@H]1O[C@@H]12 (stereo not given in full) | – | 25.6% (inactive) |
| CN1CCN(c2cc3c(nn2)Oc2ccccc2N3C)CC1 | – | 11.3% [at 16.1 µM] (inactive) |
| O=C1CN(/N=C/c2ccc([N+](=O)[O-])o2)C(=O)N1 | – | 3.22% (inactive) |
| Cc1ccc(O)c(-n2nc3ccccc3n2)c1 | – | -3.42% (inactive) |
| CC1(C)S[C@@H]2[C@H](NC(=O)[C@H](N)c3ccccc3)C(=O)N2[C@H]1C(=O)O | – | 10.8% (inactive) |
| Nc1ccc(O)c([N+](=O)[O-])c1 | – | 7.81% [at 92.7 µM] (inactive) |
| CN(C)c1ccc(C(=C2C=CC(=[N+](C)C)C=C2)c2ccccc2)cc1 | 0.075 µM (active) | – |
| O=C(O)Cc1ccc(-c2ccccc2)cc1 | – | 9.65% (inactive) |
| COC(=O)c1nc(Cl)c(Cl)nc1N | 23.7 µM (active) | – |

| Compound | Potency | activity change, negative = cytotoxic |
| --- | --- | --- |
| CCCCCCCC/C=C/C(=O)O | – | 1.58% (inactive) |
| CC(C(=O)O)c1ccc(C(=O)c2cccs2)cc1 (stereo not given) | – | 0.622% (inactive) |
| O=C(O)/C=C\C(=O)O | – | 10.5% (inactive) |
| Cc1[nH]cnc1CN1CCc2c(c3ccccc3n2C)C1=O | – | 8.81% (inactive) |
| CC(N)C(=O)OC(C)(C)Cc1ccc(Cl)cc1 (stereo not given) | – | -24.5% (inactive) |
| O=C(Nc1ccc(C(=O)O)c(O)c1)c1ccccc1 | – | 26.6% (inactive) |
| COC(=O)C1=C(C)NC(C)=C(C(=O)OCC(C)=O)C1c1ccccc1[N+](=O)[O-] (stereo not given) | – | -6.19% (inactive) |
| C/C(=N\O)c1ccc(OCC(=O)N2CCCCC2)cc1 | – | 0.836% (inactive) |
| CC(=O)SCC(CC(=O)c1ccc(C)cc1)C(=O)O (stereo not given) | – | -1.18% (inactive) |
| [O-][n+]1ccccc1SSc1cccc[n+]1[O-] | 0.517 µM (active) | – |
| N=C1N=C(N)c2cc3ccccc3cc21 | 48.6 µM (active) | – |
| COc1ccc(-c2cc(=S)ss2)cc1 | – | 9.1% (inactive) |
| c1ccc(CCNc2nc(-c3ccccc3)cs2)cc1 | – | -12.7% (inactive) |
| COc1ccnc2c1CCCCC2S(=O)c1nc2ccccc2[nH]1 (stereo not given) | – | 18.8% (inactive) |
| O=c1cc(-c2ccccc2)oc2ccccc12 | – | -30% [at 92.7 µM] (inactive) |
| Cc1c(Nc2ncccc2C(=O)O)cccc1C(F)(F)F | – | 2.06% (inactive) |
| CCCCCCCCCCCCOCCO | – | 12.5% (inactive) |
| O=C(CS)Nc1ccccc1 | – | -21.9% (inactive) |
| NCCO | – | 11.4% [at 92.7 µM] (inactive) |
| Cc1c(N)c(=O)n(-c2ccccc2)n1C | – | 0.631% (inactive) |
